Measured values published in the supplement of paper PMC12636033.
± gives the standard deviation of the averaged measurements. Over roughly 33,000 sequences, “E-score (rank enrichment, -0.5 to 0.5)” has its median near -0.0068; the highest 2% begin near 0.24. Only a selection was taken, and the highest values are over-represented in it overall.

These sequences were tested on muMax20 (Max(13-93) K31hArg/K57hArg, M65Nle) (assay: PBM 8-mer E-score (E-score (rank enrichment, -0.5 to 0.5)); higher = stronger preferential binding).
Method: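 Protein binding microarray (universal PBM chip covering all 10-mers in fixed probe flanks) with chemically synthesized human Max(13-93) bHLH-LZ analogs (not full-length Max) bearing noncanonical residues (hArg, Tha, Aib, Nle at 65) and aromatic Cys staples. Read-out per 8-mer (and its reverse complement): E-score (rank-based enrichment, -0.5 to 0.5) and Z-score of median probe intensity.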
ACTTCGGG was tested, and the “PBM 8-mer E-score” value was 0.0794 ± 0.099. AATGACCC was tested, and the “PBM 8-mer E-score” value was 0.074 ± 0.021. In the case of AAGCTGTA, the “PBM 8-mer E-score” value is reported as 0.111 ± 0.038. With AGTTGCAC the “PBM 8-mer E-score” value was -0.00822 ± 0.011. GGAGGGCA was tested, and the “PBM 8-mer E-score” value was 0.044 ± 0.11. GATGCACA was tested, and the “PBM 8-mer E-score” value was -0.00748 ± 0.045. In the case of ATAGCGCG, the “PBM 8-mer E-score” value is reported as 0.0731 ± 0.084. In the case of AGCAACAA, the “PBM 8-mer E-score” value is reported as -0.0639 ± 0.14. For GCTTGCAC, the “PBM 8-mer E-score” value was -0.252 ± 0.0059. In the case of GTCCTAAA, the “PBM 8-mer E-score” value is reported as 0.0453 ± 0.11. For ACAGGTGA, the “PBM 8-mer E-score” value was 0.264 ± 0.062. With ATCACACC the “PBM 8-mer E-score” value was 0.12 ± 0.065. ACTATTAT was tested, and the “PBM 8-mer E-score” value was 0.204 ± 0.056. In the case of AATGAATT, the “PBM 8-mer E-score” value is reported as 0.238 ± 0.013. With ATACATTC the “PBM 8-mer E-score” value was 0.244 ± 0.0028. In the case of ACGTGGAT, the “PBM 8-mer E-score” value is reported as 0.342 ± 0.012. For CACCGGAG, the “PBM 8-mer E-score” value was -0.173 ± 0.083. For ATACATAG, the “PBM 8-mer E-score” value was 0.181 ± 0.13. GTTTTATA was tested, and the “PBM 8-mer E-score” value was 0.261 ± 0.059. In the case of TTGTAAAA, the “PBM 8-mer E-score” value is reported as 0.24 ± 0.053. With GACGTGTA the “PBM 8-mer E-score” value was 0.0986 ± 0.0068. In the case of ATGCATGC, the “PBM 8-mer E-score” value is reported as 0.198 ± 0.11. With GAGGTAGA the “PBM 8-mer E-score” value was 0.0124 ± 0.047. TGTGGTAA was tested, and the “PBM 8-mer E-score” value was 0.244 ± 0.067. For GTTCAATA, the “PBM 8-mer E-score” value was 0.159 ± 0.039. With AGTGTGTG the “PBM 8-mer E-score” value was 0.0857 ± 0.065. With CATGCATA the “PBM 8-mer E-score” value was 0.19 ± 0.13. GGTGTGTA was tested, and the “PBM 8-mer E-score” value was 0.159 ± 0.11. CAACTATA was tested, and the “PBM 8-mer E-score” value was 0.108 ± 0.0066. CGATTACC was tested, and the “PBM 8-mer E-score” value was -0.0103 ± 0.049. For ATAGAATG, the “PBM 8-mer E-score” value was 0.138 ± 0.018. In the case of AATATTGG, the “PBM 8-mer E-score” value is reported as 0.101 ± 0.094. GCCCCTGA was tested, and the “PBM 8-mer E-score” value was -0.179 ± 0.034. For CTAATACC, the “PBM 8-mer E-score” value was 0.0669 ± 0.08. With AATGATAA the “PBM 8-mer E-score” value was 0.11 ± 0.021. In the case of AAGTAGAT, the “PBM 8-mer E-score” value is reported as 0.0944 ± 0.081. In the case of ATGTTTGA, the “PBM 8-mer E-score” value is reported as 0.207 ± 0.051. With GGGAGGGA the “PBM 8-mer E-score” value was 0.0486 ± 0.024. In the case of ACATGGTA, the “PBM 8-mer E-score” value is reported as 0.287 ± 0.017. In the case of AACTTCTT, the “PBM 8-mer E-score” value is reported as 0.155 ± 0.031. With TGAATTAA the “PBM 8-mer E-score” value was 0.254 ± 0.043. With AAAACATA the “PBM 8-mer E-score” value was 0.165 ± 0.084. For ACTTTCAT, the “PBM 8-mer E-score” value was 0.0117 ± 0.13. With ATCCTAGG the “PBM 8-mer E-score” value was -0.193 ± 0.037. For GGCCTATA, the “PBM 8-mer E-score” value was -0.132 ± 0.045. In the case of GACGCGTA, the “PBM 8-mer E-score” value is reported as 0.0707 ± 0.061. With ATAATAGA the “PBM 8-mer E-score” value was 0.0729 ± 0.052. TATCAACA was tested, and the “PBM 8-mer E-score” value was 0.158 ± 0.054. With GATCTTGA the “PBM 8-mer E-score” value was 0.101 ± 0.013. For TACTTCTA, the “PBM 8-mer E-score” value was 0.272 ± 0.091. AAAAACCC was tested, and the “PBM 8-mer E-score” value was -0.0325 ± 0.027. In the case of TACTATAA, the “PBM 8-mer E-score” value is reported as 0.284 ± 0.021. With AATAGGGG the “PBM 8-mer E-score” value was 0.0563 ± 0.032. For CAAGCCAA, the “PBM 8-mer E-score” value was -0.034 ± 0.1. In the case of AACACGTG, the “PBM 8-mer E-score” value is reported as 0.481 ± 0.017. In the case of TATAGTAA, the “PBM 8-mer E-score” value is reported as 0.28 ± 0.024. With TTCCCGAA the “PBM 8-mer E-score” value was -0.0933 ± 0.0092. CAGCGGCG was tested, and the “PBM 8-mer E-score” value was -0.0966 ± 0.073. With ATATCATG the “PBM 8-mer E-score” value was 0.175 ± 0.056. With CCTAAGAA the “PBM 8-mer E-score” value was 0.099 ± 0.038. With ACGGTGAT the “PBM 8-mer E-score” value was 0.0166 ± 0.12. With ACATGAAC the “PBM 8-mer E-score” value was 0.0854 ± 0.018. With GTATTATA the “PBM 8-mer E-score” value was 0.256 ± 0.063. In the case of CCTTATTA, the “PBM 8-mer E-score” value is reported as 0.28 ± 0.04. TCCAGCAA was tested, and the “PBM 8-mer E-score” value was 0.0563 ± 0.029. ACAACCCC was tested, and the “PBM 8-mer E-score” value was 0.0696 ± 0.03. For ACGTTATG, the “PBM 8-mer E-score” value was 0.282 ± 0.057. For CCTTACGC, the “PBM 8-mer E-score” value was 0.0271 ± 0.0015. With TATAAATA the “PBM 8-mer E-score” value was 0.2587 ± 0.0014. TATGATAA was tested, and the “PBM 8-mer E-score” value was 0.181 ± 0.063. ATGTTTGC was tested, and the “PBM 8-mer E-score” value was 0.119 ± 0.034. AAAGACGA was tested, and the “PBM 8-mer E-score” value was 0.246 ± 0.0064. In the case of AAGTTATA, the “PBM 8-mer E-score” value is reported as 0.156 ± 0.018. In the case of AGTGAGGG, the “PBM 8-mer E-score” value is reported as -0.0244 ± 0.062. GCGGGCTA was tested, and the “PBM 8-mer E-score” value was -0.103 ± 0.02. In the case of ATTGACCG, the “PBM 8-mer E-score” value is reported as 0.0179 ± 0.099. GCTTATTA was tested, and the “PBM 8-mer E-score” value was 0.1783 ± 0.0012. For GCGAAATA, the “PBM 8-mer E-score” value was 0.104 ± 0.11. With GAAGCACC the “PBM 8-mer E-score” value was -0.0676 ± 0.049. AATAAACA was tested, and the “PBM 8-mer E-score” value was 0.171 ± 0.075. For CCAATAAA, the “PBM 8-mer E-score” value was 0.266 ± 0.026. In the case of CTAATAAC, the “PBM 8-mer E-score” value is reported as 0.19 ± 0.074. GTCCTGAA was tested, and the “PBM 8-mer E-score” value was -0.111 ± 0.053. In the case of GAGCACCC, the “PBM 8-mer E-score” value is reported as -0.166 ± 0.061. For AATTATTG, the “PBM 8-mer E-score” value was 0.191 ± 0.012. For AGTGTGTA, the “PBM 8-mer E-score” value was 0.121 ± 0.0059. With AATATATC the “PBM 8-mer E-score” value was 0.0912 ± 0.07. In the case of GCTCTTTA, the “PBM 8-mer E-score” value is reported as 0.0129 ± 0.059. For GCATTATA, the “PBM 8-mer E-score” value was 0.129 ± 0.031. With TAAGAACA the “PBM 8-mer E-score” value was 0.239 ± 0.0029. In the case of CCCGAATA, the “PBM 8-mer E-score” value is reported as -0.0449 ± 0.17. For ACGGGTAG, the “PBM 8-mer E-score” value was -0.226 ± 0.026. TGAAGACA was tested, and the “PBM 8-mer E-score” value was -0.094 ± 0.12. In the case of ACATGCGG, the “PBM 8-mer E-score” value is reported as 0.00547 ± 0.099. With CACCCGGG the “PBM 8-mer E-score” value was -0.361 ± 0.014. With TACACATA the “PBM 8-mer E-score” value was 0.245 ± 0.037. ATGAATAG was tested, and the “PBM 8-mer E-score” value was 0.172 ± 0.08. In the case of ACAAAGAT, the “PBM 8-mer E-score” value is reported as 0.137 ± 0.027. For ATAAACTC, the “PBM 8-mer E-score” value was 0.117 ± 0.039. For GTATATAA, the “PBM 8-mer E-score” value was 0.202 ± 0.069. In the case of AAGAAAGA, the “PBM 8-mer E-score” value is reported as -0.00904 ± 0.054. With ATCAAAAA the “PBM 8-mer E-score” value was 0.284 ± 0.035. For CAGTATGA, the “PBM 8-mer E-score” value was 0.138 ± 0.084. For GGCGCAAA, the “PBM 8-mer E-score” value was -0.148 ± 0.17. With GATATAAA the “PBM 8-mer E-score” value was 0.139 ± 0.03. For TAAGCTGA, the “PBM 8-mer E-score” value was 0.0855 ± 0.056. For AGTATTAG, the “PBM 8-mer E-score” value was 0.0793 ± 0.032. In the case of ACGTTATC, the “PBM 8-mer E-score” value is reported as 0.0863 ± 0.046. With AAATATTG the “PBM 8-mer E-score” value was 0.138 ± 0.0027. ACGTCTGA was tested, and the “PBM 8-mer E-score” value was -0.0769 ± 0.16.
